Compounds with a hit are over-represented: about 3.9% of the library has one in this group of screens.
FBA Mtb inh: Mtb FBA enzyme inhibitors, primary screen, biochemical, fluorescence, strain H37Rv. AID 588726, 2011. inhibition, % at 1 µM. hit rate 2.3% among 360,000. purified M. tuberculosis FBA, fluorescence read-out. Fructose-bisphosphate aldolase (Mycobacterium tuberculosis (strain ATCC 25618 / H37Rv)), …;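 also: 0% = vehicle and 100% = reference inhibitor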
Target sequence (P9WQA3 whole entry, looked up): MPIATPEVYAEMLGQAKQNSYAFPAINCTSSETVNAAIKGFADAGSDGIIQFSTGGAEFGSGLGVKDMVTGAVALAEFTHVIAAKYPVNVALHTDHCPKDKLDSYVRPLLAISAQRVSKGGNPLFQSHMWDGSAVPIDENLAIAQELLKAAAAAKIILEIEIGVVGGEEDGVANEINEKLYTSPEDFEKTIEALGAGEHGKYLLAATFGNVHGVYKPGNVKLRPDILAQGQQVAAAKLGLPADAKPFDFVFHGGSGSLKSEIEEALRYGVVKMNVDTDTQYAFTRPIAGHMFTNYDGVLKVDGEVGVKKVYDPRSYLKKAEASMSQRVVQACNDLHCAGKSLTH
Vc quorum ag: inducers of Vibrio cholerae quorum light production without autoinducers, primary screen, BH1578 luxS cqsA deficient, single point | V. cholerae BH1578 lux reporter, luminescence, 6 h | activation, % at 18.7 µM | hit rate 0.16% among 350,000; in the data active = activation mostly above about 9.7%, no sharp cut-off
GDH-TPI counter-1: GDH-TPI coupling enzyme inhibitors, primary screen, artefact control for M. tuberculosis FBA inhibitor project, biochemical, absorbance, full deck; GDH-TPI coupled enzyme counterscreen, NADH absorbance; inhibition, % at 4.8 µM; hit rate 1.2% among 360,000; AID 588335, 2011; in the data active = inhibition above about 30%;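 also: 0% = DMSO wells and 100% = wells lacking the enzyme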
CCHF vOTU inh: CCHFV vOTU protease inhibitors, primary screen, biochemical, Pep-AMC substrate, fluorescence; Crimean-Congo hemorrhagic fever virus L polyprotein viral ovarian tumor (vOTU) protease …; hit rate 0.55% among 370,000; inhibition, % at 11.5 µM; in the data active = inhibition above about 30%; also: 0% = vehicle wells with enzyme and 100% = no enzyme wells
Mtb FBA inh conf: M. tuberculosis aldolase blockers, biochemical, fluorescence, strain H37Rv, confirmation | purified M. tuberculosis FBA, fluorescence read-out | AID 651616, 2012 | hit rate 78% among 5,600 | shares compounds with FBA Mtb inh | inhibition, % at 1 µM;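 also: 0% = vehicle wells and 100% = reference inhibitor wells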
GDH-TPI counter-2: GDH-TPI coupling enzyme inhibitors, artefact control for M. tuberculosis FBA inhibitor project, biochemical, fluorescence, high throughput | shares compounds with FBA Mtb inh | AID 652141, 2013 | GDH-TPI coupled enzyme counterscreen | hit rate 81% among 5,600 | inhibition, % at 1 µM; in the data active = inhibition above about 10%
* hit, by the source's call; i = inactive; nt = not tested or not shown; + = active, no number. Rule as the data show it, unless noted: active = inhibition above about 27%; inactive = the rest.

SMILES | FBA Mtb inh | Vc quorum ag | GDH-TPI counter-1 | CCHF vOTU inh | Mtb FBA inh conf | GDH-TPI counter-2
Cc1cc2c(=O)cc(-c3ccccc3)oc2c(C(=O)O)c1C | 39* | nt | nt | -2 | 56* | 48*
CC1Cc2ccccc2N1C(=O)COC(=O)c1ccccc1NCCO (stereo not drawn) | 109* | -2 | 16 | -82 | 80* | 67*
CCOC(=O)CN(c1ccccn1)S(=O)(=O)c1ccccc1 | 35* | 3 | 8 | -2 | -2 | -5
CCCOc1ccc(-c2cc(C(F)(F)F)c(C#N)c(SCC(=O)O)n2)cc1 | 7 | -1 | 9 | 5 | nt | nt
CCC(=O)Nc1nnc(-c2ccncc2)s1 | 43* | -1 | -3 | -7 | 100* | 89*
O=C(NCc1ccncc1)C(=O)NCC1OCCN1S(=O)(=O)c1ccc(Cl)cc1 (stereo not drawn) | 0 | i | -2 | 11 | nt | nt
Nc1[nH]ncc1-c1ccc(F)cc1 | 108* | 7 | 11 | -9 | 10 | -6
COC(=O)C1=C(C)N(Cc2cccc(C(F)(F)F)c2)C(=NCc2ccc(OC)cc2)NC1c1ccc(F)cc1 (stereo not drawn) | nt | nt | nt | 17 | nt | nt
COc1ccccc1N1CCN(Cc2ccccc2)CC1 | -1 | 0 | 10 | -10 | nt | nt
CCOC(=O)N1CCN(C(=O)COc2ccc3c(c2)C(=O)CC(C)(C)O3)CC1 | 41* | -4 | 4 | -92 | 134* | 114*
CC(=O)N1CCC2(CC1)CC(=O)c1cc(OCC(=O)NCc3ccco3)ccc1O2 | 35* | i | 13 | -70 | 121* | 80*
COc1ccc2oc(C(=O)OCC(=O)Nc3ccccc3)c(C)c2c1 | 33* | 0 | 5 | -19 | + | 168*
COCCCNc1nc2ccccc2nc1NS(=O)(=O)c1ccc(OC)cc1 | 30* | -1 | 25 | -29 | 71* | 65*
C#CCSc1nnc(-c2c[nH]c3ccccc23)n1C | 4 | 0 | 12 | -1 | nt | nt
CC(C)C(=O)Nc1ccc2c(c1)C(=O)NC2=O | 46* | -1 | 4 | -44 | 15 | 13*
COc1cccc(-c2nnn(CC(=O)Nc3ccc(C)cc3C)n2)c1OC | 4 | i | 8 | -2 | nt | nt
Cc1c(Cc2ccccc2)c(=O)oc2c(C)c(OCc3nn[nH]n3)ccc12 | 66* | i | 18 | -16 | + | +
Cc1ccc(-c2cnc3cccnn23)cc1F | 60* | 0 | 3 | -71 | -5 | -5
O=C(C[n+]1ccc2ccccc2c1)Nc1cc(C(F)(F)F)ccc1Cl | 7 | 0 | 4 | 4 | nt | nt
CCc1cc2c(=O)c(-c3cscn3)coc2c(CN(C)C)c1O | 41* | i | 20 | -40 | 161* | 125*
Cc1cnc(C(=O)Nc2ccc(F)c(F)c2)cn1 | 3 | i | 11 | 13 | nt | nt
COc1ccc(/C=C/C(=O)NC(=S)NNC(=O)c2cc(OC)c(OC)c(OC)c2)cc1 | -1 | i | 18 | -1 | nt | nt
Cc1cc(NC(=O)c2cc(-c3cccs3)nc3ccccc23)no1 | 71* | 0 | 22 | -60 | -4 | -7
COc1cc2sc3cc(NCC[C@@H]4CCCN4C)ccc3c(=O)c2cc1OC | 32* | 0 | 42* | -39 | + | 194*
CN1CCCC(C(=O)c2ccc(Cl)cc2)C1 (stereo not drawn) | 3 | 0 | 7 | -13 | nt | nt
SMILES | FBA Mtb inh | Vc quorum ag | GDH-TPI counter-1 | CCHF vOTU inh | Mtb FBA inh conf | GDH-TPI counter-2
COc1ccc2nc(C)cc(SCC(=O)O)c2c1 | 7 | 0 | 11 | -16 | nt | nt
CC(Sc1ccc2c(c1)OCCO2)C(=O)Nc1ncc(Cl)cc1Cl (stereo not drawn) | 2 | -1 | -8 | -7 | nt | nt
CCCCNc1c(-c2ccc(OC)c(SC(C)CC)c2)nc2ccc(C)cn12 (stereo not drawn) | 41* | i | -2 | 1 | 74* | 87*
COCCNC(=O)CCC1CCN(Cc2cccc(Oc3ccccc3)c2)CC1 | 2 | 0 | 18 | -13 | nt | nt
Cc1cc(OC(C)C(=O)NCc2ccncc2)c2c3c(c(=O)oc2c1)CCC3 (stereo not drawn) | 64* | i | 9 | 3 | 133* | 93*
O=C1NC(=Nc2ccccc2)S/C1=C/c1cccnc1 | -3 | 0 | 22 | -4 | nt | nt
COc1ccc(NC(=O)CCc2nnc3ccc(NCc4ccco4)nn23)cc1OC | 89* | 0 | 1 | -1 | 142* | 118*
CC[C@H](C)Cc1cn([C@@H](CCCCNC(=O)OC(C)(C)C)C(=O)NCCCCCCCCCCC(=O)N2CCN(C(=O)OC(C)(C)C)CC2)nn1 | 106* | -1 | 10 | 18 | 66* | 48*
COc1ccc(-c2ccc(C(=O)C3CC3)cc2)cc1 | 60* | 8 | 3 | -11 | 52* | 44*
COc1ccc(-c2nc3ccc(C(=O)NCCCN4CCOCC4)cc3nc2-c2ccc(OC)cc2)cc1 | 5 | 0 | -7 | 1 | nt | nt
COc1ccc(CC(=O)Nc2ccc(-c3cn4ccccc4n3)cc2)cc1 | 66* | 0 | 4 | 14 | + | +
NS(=O)(=O)c1ccc(NC(=S)NC(=O)c2ccc(Br)o2)cc1 | 0 | 0 | 6 | -5 | nt | nt
CCOC(=O)CC(=O)CSc1nc2c(sc(=S)n2-c2ccccc2)c(=O)[nH]1 | -2 | -1 | 30 | 7 | nt | nt
COc1ccc2cc(/C(C)=N/NC(=O)c3cc(-c4cccnc4)nc4ccccc34)ccc2c1 | 34* | 3 | 12 | -12 | 105* | 89*
O=S(=O)(c1ccccc1)N1c2cc(Cl)ccc2Oc2nc3ccccc3nc21 | 0 | i | 17 | 10 | nt | nt
CCc1cccc(NC(=O)CN(C)C2=NS(=O)(=O)c3ccccc32)c1 | 1 | 1 | -2 | -4 | nt | nt
NC(=O)c1ccc(-c2ncc(-c3ccccc3)o2)cc1 | nt | -1 | 20 | -296 | nt | nt
COc1ccc(C(=O)NCc2ccc3c(c2)cc(C)n3C)cc1 | 1 | 0 | 13 | 6 | nt | nt
CC(C)(O)C#Cc1ccc(C(=O)Nc2ccc3c(c2)OCO3)s1 | -2 | 1 | 17 | 22 | nt | nt
CCc1cc(=O)oc2cc(OCc3nn[nH]n3)ccc12 | 31* | 6 | 8 | nt | + | +
NC(=O)c1ccccc1N=Cc1cccnc1 | 20 | -1 | 0 | -10 | nt | nt
COc1ccc2cc3cc(C(=O)Nc4ccc5c(c4)OCO5)oc3nc2c1 | -2 | -7 | 9 | 12 | nt | nt
COc1ccccc1COc1ccc2c(C)c(CCC(=O)O)c(=O)oc2c1C | 16 | i | 3 | -11 | nt | nt
Cc1cc(=O)oc2cc(OCC(=O)Nc3ccc(CN4CCOCC4)cc3)ccc12 | 14 | i | 16 | -5 | nt | nt

Compound activity (PubChem)
